Whole data set: some 33,000 sequences, median “E-score (-0.5 to 0.5)” near -0.036, cut for the highest 2% near 0.37. The sample holds the highest values, similar sequences and a random draw of the others, so the mix is not that of the screen.
biological target: T1, Yer064c (UniProt P40041); assay: PBM E-score (8-mer binding enrichment) (E-score (-0.5 to 0.5)); higher = stronger / more preferred TF binding; details: protein concentration: 200 nM; construct: GST-full length
T1 sequence: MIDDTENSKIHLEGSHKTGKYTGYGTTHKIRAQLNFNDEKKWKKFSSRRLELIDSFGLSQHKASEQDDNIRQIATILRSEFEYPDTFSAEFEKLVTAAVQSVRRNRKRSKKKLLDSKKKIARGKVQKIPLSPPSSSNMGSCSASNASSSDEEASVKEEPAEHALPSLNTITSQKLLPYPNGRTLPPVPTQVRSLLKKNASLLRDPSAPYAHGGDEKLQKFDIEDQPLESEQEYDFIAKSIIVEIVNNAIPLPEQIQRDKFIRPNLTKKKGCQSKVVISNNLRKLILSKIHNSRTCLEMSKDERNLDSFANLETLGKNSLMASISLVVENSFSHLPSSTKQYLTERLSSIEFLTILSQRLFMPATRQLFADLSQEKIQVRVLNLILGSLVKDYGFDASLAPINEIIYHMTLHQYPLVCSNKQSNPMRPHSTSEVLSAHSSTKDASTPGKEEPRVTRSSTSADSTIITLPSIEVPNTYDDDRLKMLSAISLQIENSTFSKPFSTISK
Procedure: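 Universal 'all 10-mer' protein binding microarrays (Agilent AMADID 015681) probed with GST-tagged S. cerevisiae TFs (full-length or DBD) made by in vitro transcription/translation (PURExpress), about 100-200 nM. Bound TF was detected with fluorescent anti-GST. Each ungapped 8-mer (which stands for itself and its reverse complement) is scored by the PBM enrichment score (E-score), a modified Wilcoxon-Mann-Whitney statistic from -0.5 to +0.5, computed with the Universal PBM Analysis Suite. Scale: above 0.35 generally sequence-specific binding.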

Sequence	PBM E-score
TAGAGTAA	0.0416
AAAAGTCC	-0.0242
AATTTAGT	0.363
CTGACTAC	0.469
CGTCTTAA	-0.00451
CATTTTGC	-0.0161
ATTCAGGG	0.0298
CAAGAGTG	-0.108
ATGATTTG	0.299
AATGGGGA	-0.288
TTTAGAAA	0.0151
ACACTCAT	0.25
TCCAGCCA	-0.198
CCGTAATA	0.0217
AAAACCCT	-0.047
GCTGACTA	0.467
ACGACGAA	0.139
AGTCAATG	0.377
GGTCAGTA	-0.0314
GGAGACAA	-0.173
ACGACTTA	0.276
AGCGACTA	0.391
CTCAGATA	0.268
AACACACC	0.0884
ATGTCACG	-0.123

Sequence	PBM E-score
ACCAGCGC	-0.221
CCGGTTAA	-0.0828
GGGTTTCA	-0.23
AGATCTAA	-0.0235
CAATTCCA	-0.297
CACTCCCA	0.0058
GATTAACC	0.294
ACAATCAT	0.385
CAGTCAGC	0.406
TGGGCTAA	-0.0729
AGACTAAG	0.383
GGACTTAA	0.188
AGGTGGAC	-0.133
GGGAGTTA	-0.0443
ATGAGCCC	-0.00355
AATAGAAA	-0.119
CTGCGGTC	-0.245
AGCACTCA	0.119
ACTGCGGA	-0.0234
ACTCAGAT	0.339
ACAGTCAG	0.378
TCTCGAAA	0.0754
ACCGCGGG	0.0814
ATTGATCC	0.0238
TAACAGTA	-0.019

Sequence	PBM E-score
AGTCGTCG	0.375
ACTCGTAG	0.218
TCGTCACA	-0.0543
CTTGGGAA	0.0531
ATTCCAGG	0.118
ATCGATGC	-0.198
TACTCATA	0.343
GTCCTCGA	0.197
ACGTCACG	-0.289
ATTCGTCG	0.0523
AGTCACAA	0.46
AGGAGTCG	0.375
GGACTACC	0.284
ACATACAC	0.0835
ATGTAGCA	-0.146
ATCAGAAC	0.127
GTGCACCA	-0.178
GATTAATA	0.325
CAAGCGAC	-0.0326
CTTGAGGC	-0.146
ATTACTAG	0.0126
GCTTCGAC	-0.126
GACTAAGC	0.42
GGTCACGA	0.0181
TATAATAA	0.115

Sequence	PBM E-score
ATGAATCA	0.48
GCAATGCC	-0.31
GCCAGCAA	-0.238
GCTGAGTA	0.212
GAGTACCA	0.252
ATGAGTCG	0.474
CTTTAGCA	-0.154
AAACTAAA	0.0515
CCTCATTA	0.0877
CAGTAACA	0.0175
CCCTCCAA	-0.12
AAGTCCTA	0.186
CGCAGTCA	0.422
AAATCAGA	0.158
GTTCAAGA	0.0547
AGTCAGGG	0.439
CTTAGTCC	0.37
AGGTAACG	-0.0878
TGTCCTAA	-0.0793
AGCAGTCA	0.412
AGCCTAGC	-0.166
ACGCTGTA	-0.00895
AAGGGGCC	-0.145
CTGGCCGC	-0.163
AAGACTCC	0.387

Sequence	PBM E-score
AGAGTCTA	0.158
GATGAGTA	0.429
ATTGAATA	0.169
CCCATGCC	-0.231
GGATTACA	0.0898
ACTAATCA	0.403
TTGGCCAA	-0.142
CAGAGTCC	0.212
ACCGGCAG	-0.243
AACAACAT	-0.0999
CAGTAGCC	-0.116
CGACTGCA	0.253
GAGGACTC	0.387
TACTCACA	0.367
CGACTCTA	0.343
AACGAGTA	0.171
GACTAAGA	0.444
TCTAGTCA	0.447
AGTCGTGA	0.375
GACTCTAA	0.381
ACAAGTCC	-0.047
AGACACTG	0.0291
GAAAGTTA	0.137
AGGTAGTG	-0.0767
CTTATCCC	-0.147

Sequence	PBM E-score
GTCATGAC	0.432
GGTCAGCA	-0.0951
ATAATCTC	0.137
CGGATTAA	0.208
ACATCATC	0.212
GCAGTCAC	0.435
CATAGTCC	0.304
GTGGGTTA	0.103
AGTCATTA	0.487
CACTCGAA	0.212
ATTTAGGG	-0.0441
ATTTTCAG	-0.135
AACTATGA	0.237
AGGTGACA	-0.0676
AGCGACGC	-0.273
CACTCACA	0.0403
GAATAGTA	-0.0424
AGCAGGAG	-0.0429
CGTCATAA	-0.00764
ACATCGGA	0.0356
ACTCATCG	0.409
ACAATCTC	-0.108
AATTCAAC	-0.0608
TAATCAGA	0.35
AACTCCGA	-0.0453

Sequence	PBM E-score
AAGGACGA	-0.0247
ATGCGGCG	-0.174
AAGGACTG	0.184
ACGACTTG	0.17
GCGTCAGC	-0.304
CGGTCAAG	-0.055
CTAGTCTA	0.205
AAATCACC	0.328
GTAAGTCA	0.448
ACTCAGGC	0.331
CTCCACCC	-0.099
AATCGACT	0.258
GAATCAAA	0.268
GCGAACGC	-0.058
ATTCAATC	0.308
TAGAATCA	0.362
CAGACTCG	0.218
CAAGTCAC	0.36
CATGATAA	0.12
GACTTAAA	0.325
CGAAGTCC	0.0182
ATTAGTGA	0.219
ACAGAGTG	0.0565
GACGACCC	-0.217
CAAGACTG	0.175

Sequence	PBM E-score
GCCATGAC	0.307
CTGATTTA	0.238
AGGGAAGA	-0.0141
GGGACTCA	0.405
AGTCACAT	0.469
CCTGATTC	0.399
AGGAGTAA	0.177
GAATCAGA	0.402
ATAGAGAC	0.0997
AGGTCTTA	0.0474
CGATGAAA	0.0671
AGGCACAT	-0.117
AGAGCTGA	0.0408
CCTTGGTA	0.00702
AATCATTC	0.417
GCGAATCC	-0.066
TCGTTCCA	-0.108
AATGCCCT	-0.232
GACGGTAA	-0.284
ATCCGAAT	0.0995
AATTGTCA	0.0267
CACTCATG	0.222
ACTCTTAG	0.198
CAGTCGGC	0.122
GGGGTGGA	-0.205

Sequence	PBM E-score
ATGACTGA	0.464
GTAATCAC	0.413
GTTGACAA	-0.00857
AGTCACGG	0.469
GAAGGATC	-0.0298
GAGTCTCA	0.411
AAGTCAAG	0.283
CGGGTAAC	-0.0478
AATCAGGC	0.306
CTCGGCCC	-0.206
AACTACGC	0.0819
CTTAGTCA	0.483
CATTCAAA	-0.0755
CTGATTAA	0.405
GTCGTACA	0.19
CCTGCGCA	-0.352
AAGGAGTC	0.412
CAACACAC	0.0236
GTCCGCAA	0.00032

Reference: the supplement of paper PMC3334620
